The structures appear in SMILES notation. Values joined by “and” are separate entries in the source; they are usually repeats but may differ in a detail not shown here. Identical values can stand only once. Unmarked numbers belong to inactive results. Records with an inconclusive call do not appear. Active and inactive are the calls of the source. Calls come from the whole dose curve; as a rule, active = well fitted curve in the direction sought with a large enough effect; inconclusive = small, poorly fitted or top-dose-only effect, or another doubt; inactive = no such curve, though single readings can be large; an effect the other way counts as inactive or inconclusive.

Data on 37 compounds can be found in PubChem BioAssay (NCATS).

System in the first assay: not listed separately
Kind of assay: Inducers of the Endoplasmic Reticulum Stress Response (ERSR) in human glioma: Validation (AID 504836). Note: 0% is about no effect. Particulars: human glioma cells, ER stress response reporter; series mostly up to 38.3 µM; activation: at the top concentration. A digest of the protocol:
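ERSR induction read as luciferase luminescence (Bright-Glo, 10 min at room temperature) in stably transfected human U87-MG glioma cells exposed to compounds for 16 h, using GRP78 as sensor.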
On to `CCN(CC)CCNC(=O)c1cc(Cl)c(N)cc1OC`, for which the “activation” value is -1.16%.
Turning to `CNCCCC1c2ccccc2C=Cc2ccccc21`, the “activation” value was -0.254%.
Regarding `O=C(c1ccc(OCCN2CCCCC2)cc1)c1c(-c2ccc(O)cc2)sc2cc(O)ccc12`, the “activation” value is 2.09%.
As for `CCOC(=O)C1=C(C)NC(C)=C(C(=O)OC)C1c1cccc(Cl)c1Cl` (centres undefined), the “activation” value is 0.412%.
`CCCNCC(O)COc1ccccc1C(=O)CCc1ccccc1` (centres undefined): the “activation” value is 0.0419%.
Turning to `Oc1ccc(C2CNCCc3c2cc(O)c(O)c3Cl)cc1` (centres undefined), the “activation” value was -1.93%.
The same measure, in the same setting: the same measure for `CN1CCC(=C2c3ccccc3C=Cc3ccccc32)CC1`: 2.52%.
With `O=C(O)COCCN1CCN(C(c2ccccc2)c2ccc(Cl)cc2)CC1` (centres undefined), the “activation” value is 1.45%.
For the compound `N[C@@H]1CONC1=O`, the “activation” value is 0.346%.
Same read-out and setting: then `COCCCC/C(=N\OCCN)c1ccc(C(F)(F)F)cc1`, with -0.72%.
On the same count and under the same terms, the same measure for `Fc1ccc([C@@H]2CCNC[C@H]2COc2ccc3c(c2)OCO3)cc1`: -1.25%.
`CC(=O)Nc1nnc(S(N)(=O)=O)s1`: the “activation” value is -2.47%.
In the case of `Cc1cnc(C(=O)NCCc2ccc(S(=O)(=O)NC(=O)NC3CCCCC3)cc2)cn1`, the “activation” value was -3.64%.
For `CN1CCN(C2=Nc3cc(Cl)ccc3Nc3ccccc32)CC1`, the “activation” value is -0.248%.
Same read-out and setting: then `Clc1ccc2c(c1)C(N1CCNCC1)=Nc1ccccc1O2`, with -1.17%; and `COC(=O)[C@H]1[C@H]2C[C@@H]3c4[nH]c5cc(OC)ccc5c4CCN3C[C@H]2C[C@@H](OC(=O)c2cc(OC)c(OC)c(OC)c2)[C@@H]1OC`, with -1.51%; and `O=c1c(O)c(-c2ccc(O)c(O)c2)oc2cc(O)cc(O)c12`, with 7.54%.
With `Nc1nc2c(ncn2COCCO)c(=O)[nH]1`, the “activation” value was -1.22%.
The same measure, in the same setting: the same measure for `COC(=O)Nc1nc2ccc(C(=O)c3cccs3)cc2[nH]1`: -2.66%.
Still for that read-out and setting: then `CC(C)(C(=O)O)c1ccc(C(O)CCCN2CCC(C(O)(c3ccccc3)c3ccccc3)CC2)cc1` (centres undefined), with -0.403%; and `CC[N+](C)(C)c1cccc(O)c1`, with -2.23%.
`Cc1cn[nH]c1`: the “activation” value was -1.52%.
Still for that read-out and setting: the same measure for `O=NN(CCCl)C(=O)NCCCl`: 1.26%; for `CC#C[C@]1(O)CC[C@H]2[C@@H]3CCC4=CC(=O)CCC4=C3[C@@H](c3ccc(N(C)C)cc3)C[C@@]21C`: -0.257%; for `Cc1ccc(S(=O)(=O)NC(=O)NN2CCCCCC2)cc1`: -3.97%.
Still for that read-out and setting: then `O=c1n(CCCN2CCN(c3cccc(Cl)c3)CC2)nc2ccccn12`, with 0.597%.
Still for that read-out and setting: then `NC[C@H](O)c1ccc(O)c(O)c1`, with -3.09%; and `Cc1cc2c(C(C)C)c(O)c(O)c(C=O)c2c(O)c1-c1c(C)cc2c(C(C)C)c(O)c(O)c(C=O)c2c1O`, with -4.89%; and `CN/C(=C\[N+](=O)[O-])NCCSCc1ccc(CN(C)C)o1`, with 0.197%.
As for `CSc1ccc2c(c1)N(CCC1CCCCN1C)c1ccccc1S2` (centres undefined), the “activation” value is -2.55%.
Consider `NC(=O)c1cn(Cc2c(F)cccc2F)nn1`, for which the “activation” value was -1.98%.
As for `COc1cc(Cc2cnc(N)nc2N)cc(OC)c1OC`, the “activation” value is -3.01%.
On to `NC12CC3CC(CC(C3)C1)C2`, for which the “activation” value was -0.889%.
In the case of `CC(=O)[C@]1(O)Cc2c(O)c3c(c(O)c2[C@@H](O[C@H]2C[C@H](N)[C@H](O)[C@H](C)O2)C1)C(=O)c1ccccc1C3=O`, the “activation” value was -7.63%.
Same read-out and setting: the same measure for `Cn1cnc([N+](=O)[O-])c1Sc1ncnc2nc[nH]c12`: -1.08%; for `COc1cc2c(c(OC)c1OC)-c1ccc(OC)c(=O)cc1[C@@H](NC(C)=O)CC2`: -5.28%.

In a further assay the target is Ubiquitin carboxyl-terminal hydrolase 1 (Homo sapiens) (UniProt O94782). Kind of assay: Inhibitors of USP1/UAF1: Pilot qHTS (AID 504865).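 For activity change, negative = inhibition: rhodamine fluorescence freed from ubiquitin-rhodamine substrate followed over time; top concentration of the series differs between compounds; % is set by controls: 0 for no effect and ±100 for the full control effect.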 Note: nearly all actives have a fitted effect of over 35% in size. Note: potency is the fitted concentration of half-maximal effect. The note with it: purified USP1/UAF1, Ub-rhodamine cleavage fluorescence; series mostly up to 114 µM; activity change, negative = inhibition: at the top concentration. The method, boiled down: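 USP1/UAF1 complex (1nM) preincubated with compound 15 min at room temperature, then Ub-Rho substrate (150nM final) added. Fluorescence read kinetically at 480/540 nm, 6 reads every 60 seconds. Buffer: 50mM HEPES pH 7.8, 0.5mM EDTA, 0.1 mg/ml BSA, 1mM TCEP, 0.01% Tween-20.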
Sequence of Ubiquitin carboxyl-terminal hydrolase 1 (Homo sapiens) (O94782 whole entry, looked up): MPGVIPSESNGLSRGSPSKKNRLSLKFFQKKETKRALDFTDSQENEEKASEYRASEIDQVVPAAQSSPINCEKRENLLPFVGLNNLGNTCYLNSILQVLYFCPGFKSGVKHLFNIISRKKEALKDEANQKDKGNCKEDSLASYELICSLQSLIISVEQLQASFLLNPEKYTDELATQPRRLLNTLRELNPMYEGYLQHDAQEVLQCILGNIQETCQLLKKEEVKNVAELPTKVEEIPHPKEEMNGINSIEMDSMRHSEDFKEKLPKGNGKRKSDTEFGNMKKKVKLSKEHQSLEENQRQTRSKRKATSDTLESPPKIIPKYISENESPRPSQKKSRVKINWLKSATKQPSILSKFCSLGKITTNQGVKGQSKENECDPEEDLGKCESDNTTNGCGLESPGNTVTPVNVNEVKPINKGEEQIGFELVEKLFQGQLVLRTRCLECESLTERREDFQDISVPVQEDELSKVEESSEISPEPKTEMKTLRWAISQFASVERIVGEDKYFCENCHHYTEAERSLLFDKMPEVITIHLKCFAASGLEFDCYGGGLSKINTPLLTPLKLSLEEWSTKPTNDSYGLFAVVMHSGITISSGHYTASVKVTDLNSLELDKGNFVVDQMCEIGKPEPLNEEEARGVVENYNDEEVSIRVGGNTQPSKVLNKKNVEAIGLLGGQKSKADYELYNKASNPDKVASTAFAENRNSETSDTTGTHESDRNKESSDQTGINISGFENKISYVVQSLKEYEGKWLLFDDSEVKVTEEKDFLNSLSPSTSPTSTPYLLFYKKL
For orientation: Quantitative high-throughput screening tests each substance at several concentrations.
As to `Clc1cccc(N2CCNCC2)c1`, the “activity change, negative = inhibition” value was -5.58%.
As to `Cc1cc2c(C(C)C)c(O)c(O)c(C=O)c2c(O)c1-c1c(C)cc2c(C(C)C)c(O)c(O)c(C=O)c2c1O`, the Potency is 22.4 µM (active) and 31.6 µM (active) and 10 µM (active).
As for `COc1cc2c(c(OC)c1OC)-c1ccc(OC)c(=O)cc1[C@@H](NC(C)=O)CC2`, the Potency result was “inactive”.
